{
  "source": "PubChem BioAssay AID1053205",
  "about": "(Broad Institute, 2014)",
  "note": "Results with a measured potency or affinity are listed apart. Results filed as inconclusive are left out. Values without a mark were called inactive.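 The calls were made as follows: active = compounds lowering the FRET ratio whose fitted half-maximal concentration is at most twice their top tested dose; inconclusive = flat partial drop between 30 and 70 percent, or bad fit; inactive = the rest.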",
  "data": [
    {"molecular_target": "Voltage-dependent L-type calcium channel subunit alpha-1D (Homo sapiens) (UniProt Q01668)", "sequence (Q01668 whole entry, looked up, the tested form may be a part)": "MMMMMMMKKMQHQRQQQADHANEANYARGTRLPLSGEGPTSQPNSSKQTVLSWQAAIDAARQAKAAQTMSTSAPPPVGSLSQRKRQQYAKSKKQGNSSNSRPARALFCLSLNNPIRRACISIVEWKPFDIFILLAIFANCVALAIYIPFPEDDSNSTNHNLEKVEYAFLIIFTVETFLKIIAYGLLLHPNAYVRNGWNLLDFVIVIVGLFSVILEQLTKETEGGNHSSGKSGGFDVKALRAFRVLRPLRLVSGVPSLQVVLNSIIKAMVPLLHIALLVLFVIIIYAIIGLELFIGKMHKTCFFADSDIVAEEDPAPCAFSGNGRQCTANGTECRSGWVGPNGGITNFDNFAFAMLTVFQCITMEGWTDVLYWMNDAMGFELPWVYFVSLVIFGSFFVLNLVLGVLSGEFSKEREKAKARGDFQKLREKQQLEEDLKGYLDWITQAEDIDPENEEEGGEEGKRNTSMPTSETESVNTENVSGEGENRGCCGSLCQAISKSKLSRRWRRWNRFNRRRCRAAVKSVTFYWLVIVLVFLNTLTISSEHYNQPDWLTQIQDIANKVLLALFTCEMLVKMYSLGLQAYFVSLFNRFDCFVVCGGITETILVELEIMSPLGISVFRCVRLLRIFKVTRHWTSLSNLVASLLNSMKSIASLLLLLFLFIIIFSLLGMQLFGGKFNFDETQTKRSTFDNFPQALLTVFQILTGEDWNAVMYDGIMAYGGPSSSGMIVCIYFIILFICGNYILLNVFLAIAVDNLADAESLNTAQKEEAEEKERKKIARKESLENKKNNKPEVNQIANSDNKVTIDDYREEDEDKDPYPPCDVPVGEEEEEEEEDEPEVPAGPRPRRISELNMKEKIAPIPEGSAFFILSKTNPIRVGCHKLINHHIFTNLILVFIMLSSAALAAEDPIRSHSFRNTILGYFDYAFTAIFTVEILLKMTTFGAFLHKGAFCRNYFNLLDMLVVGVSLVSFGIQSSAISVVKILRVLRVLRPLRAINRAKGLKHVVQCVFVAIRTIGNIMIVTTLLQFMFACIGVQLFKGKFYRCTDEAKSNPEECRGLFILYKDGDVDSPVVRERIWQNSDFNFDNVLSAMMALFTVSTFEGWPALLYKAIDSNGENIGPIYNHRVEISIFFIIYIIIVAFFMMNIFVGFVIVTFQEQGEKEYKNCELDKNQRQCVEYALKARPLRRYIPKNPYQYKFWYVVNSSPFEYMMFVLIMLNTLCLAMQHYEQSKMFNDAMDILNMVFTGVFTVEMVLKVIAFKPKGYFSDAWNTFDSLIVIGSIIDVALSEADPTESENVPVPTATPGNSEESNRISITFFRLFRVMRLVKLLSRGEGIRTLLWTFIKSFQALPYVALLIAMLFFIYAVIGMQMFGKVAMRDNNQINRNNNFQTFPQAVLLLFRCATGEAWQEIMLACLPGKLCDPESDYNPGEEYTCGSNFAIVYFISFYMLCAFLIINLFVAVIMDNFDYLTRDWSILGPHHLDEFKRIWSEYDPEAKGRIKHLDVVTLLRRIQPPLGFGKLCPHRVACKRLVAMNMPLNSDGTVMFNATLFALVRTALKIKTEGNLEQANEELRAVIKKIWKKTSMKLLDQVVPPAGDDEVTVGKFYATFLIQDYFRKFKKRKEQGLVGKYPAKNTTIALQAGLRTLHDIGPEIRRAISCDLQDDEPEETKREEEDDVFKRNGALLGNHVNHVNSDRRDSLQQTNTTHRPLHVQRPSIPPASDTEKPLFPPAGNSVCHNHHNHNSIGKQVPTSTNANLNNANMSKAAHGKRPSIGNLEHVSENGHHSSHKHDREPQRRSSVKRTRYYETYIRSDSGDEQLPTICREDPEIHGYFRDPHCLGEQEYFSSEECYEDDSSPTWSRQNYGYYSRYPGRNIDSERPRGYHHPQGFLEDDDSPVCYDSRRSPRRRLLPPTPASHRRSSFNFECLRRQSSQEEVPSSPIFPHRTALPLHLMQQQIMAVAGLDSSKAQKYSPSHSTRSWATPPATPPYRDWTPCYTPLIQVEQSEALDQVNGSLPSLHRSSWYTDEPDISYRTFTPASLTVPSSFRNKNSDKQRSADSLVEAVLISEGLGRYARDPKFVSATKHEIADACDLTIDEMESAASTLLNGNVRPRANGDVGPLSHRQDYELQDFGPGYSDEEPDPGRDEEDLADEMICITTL", "assay": "disruptors of CaV1.3 IQ/ICDI domain association – cell-based, HEK293, YFP-IQ/CFP-ICDI FRET, cherry-picks, dose response (AID 1053205);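 also: 0% = median of neutral control wells and -100% = median of positive control wells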", "settings": "HEK293 YFP-IQ/CFP-ICDI FRET ratio, 10 min; series mostly up to 35 µM; FRET change, negative = inhibition: at the top concentration", "values": [
      {"compound": "CC(C)CCN(CCC(C)C)CC(O)Cn1c2ccccc2c(=O)c2ccccc21", "note": "(stereo unspecified)", "FRET change, negative = inhibition": "20.5%"},
      {"compound": "CC(C)C(=O)Nc1sc2c(c1C(N)=O)CCN(Cc1ccccc1)C2", "FRET change, negative = inhibition": "96.8%"},
      {"compound": "N=c1oc2cc(O)ccc2cc1C(=O)Nc1ccc(Br)cc1", "FRET change, negative = inhibition": "244%"},
      {"compound": "CC(C)CCn1c(CN2CC(C)OC(C)C2)nc2c1c(=O)n(C)c(=O)n2C", "note": "(stereo unspecified)", "FRET change, negative = inhibition": "-16.3%"},
      {"compound": "Cc1cccn2c(=O)c3cc(C(=O)NCc4ccc(F)cc4)c(=N)n(CCCN4CCOCC4)c3nc12", "FRET change, negative = inhibition": "90.3%"},
      {"compound": "Cc1c(O)ccc2cc(S(=O)(=O)c3ccccc3)c(=O)oc12", "FRET change, negative = inhibition": "288%"},
      {"compound": "CCOCCCNc1c(CC)c(C)c(C#N)c2nc3ccccc3n12", "FRET change, negative = inhibition": "3.1%"},
      {"compound": "CCC(C)NC(=S)N1CCN(Cc2ccc3c(c2)OCO3)CC1", "note": "(stereo unspecified)", "FRET change, negative = inhibition": "23.1%"},
      {"compound": "COc1cc(C2C3=C(CC(C)(C)CC3=O)N(C)C3=C2C(=O)CC(C)(C)C3)cc(Br)c1O", "FRET change, negative = inhibition": "-4.72%"},
      {"compound": "O=c1[nH]c(=O)c2nc(-c3ccc(Cl)cc3)cnc2[nH]1", "FRET change, negative = inhibition": "201%"},
      {"compound": "O=C(Cc1csc(-c2ccccc2)n1)NCc1ccccc1F", "FRET change, negative = inhibition": "17.4%"},
      {"compound": "CCc1ccccc1S(=O)(=O)Cc1ccc(C(=O)N2CCN(c3ccccc3OC)CC2)o1", "FRET change, negative = inhibition": "11%"},
      {"compound": "[O-]/[N+](=C/c1ccccc1)c1ccccc1", "FRET change, negative = inhibition": "-4.36%"},
      {"compound": "Cc1cccn2c(=O)c3cc(C(=O)NCc4ccco4)c(=N)n(CCc4ccccc4)c3nc12", "FRET change, negative = inhibition": "178% [at 16 µM]"},
      {"compound": "CC(=O)c1sc(N/N=C\\c2ccc(N(C)C)cc2)nc1C", "FRET change, negative = inhibition": "204%"},
      {"compound": "CSCCC1(C(=O)O)NC(c2ccccc2O)C2C(=O)N(C(C)C)C(=O)C21", "note": "(stereo unspecified)", "FRET change, negative = inhibition": "13%"},
      {"compound": "O=C(NNc1c2ccccc2nc2ccccc12)c1ccc(O)cc1", "FRET change, negative = inhibition": "17.3%"},
      {"compound": "CCCOc1c(Br)cc(C2C3=C(CCCC3=O)N(C)C3=C2C(=O)CCC3)cc1OC", "FRET change, negative = inhibition": "109% [at 16 µM]"},
      {"compound": "CCCOc1ccccc1/C=C1\\SC(N)=NC1=O", "FRET change, negative = inhibition": "78.1%"},
      {"compound": "O=C(CCCn1c(=O)c2sccc2n(Cc2cc(=O)n3ccccc3n2)c1=O)NCc1ccco1", "FRET change, negative = inhibition": "3.52%"},
      {"compound": "COc1ccc(C2CC(c3cccs3)=NN2c2nc(C)c(C(C)=O)s2)cc1OC", "note": "(stereo unspecified)", "FRET change, negative = inhibition": "473%"},
      {"compound": "Cc1ccc2c(c1)N(C(=O)CCC(=O)NCCCN1CCOCC1)CC(C)O2", "note": "(stereo unspecified)", "FRET change, negative = inhibition": "26%"},
      {"compound": "CCC(=O)N1C(C(=O)NCc2ccc(OC)cc2)CSC1c1ccc(OC)cc1", "note": "(stereo unspecified)", "FRET change, negative = inhibition": "-1.99%"},
      {"compound": "CCCn1c(=N)c(S(=O)(=O)c2ccccc2)cc2c(=O)n3ccccc3nc21", "FRET change, negative = inhibition": "457%"},
      {"compound": "CNNC(=S)NC1CC2CC1C1C=CCC21", "note": "(stereo unspecified)", "FRET change, negative = inhibition": "4.34%"},
      {"compound": "CCN1CCc2c(sc(NC(=O)Nc3ccc(Cl)c(Cl)c3)c2C(N)=O)C1", "FRET change, negative = inhibition": "339%"},
      {"compound": "O=C(CCCN1C(=O)CSc2ncccc21)N1CCN(Cc2ccccc2)CC1", "FRET change, negative = inhibition": "5.04%"},
      {"compound": "COc1ccc(CCNC(=O)c2cc(S(=O)(=O)N3CCCCC3)c[nH]2)cc1OC", "FRET change, negative = inhibition": "118%"},
      {"compound": "CCCCN(CCCC)CC(O)Cn1c2ccccc2c(=O)c2ccccc21", "note": "(stereo unspecified)", "FRET change, negative = inhibition": "175%"},
      {"compound": "Cc1cccn2c(=O)c3cc(C#N)c(=NC(=O)c4cccs4)n(CC(C)C)c3nc12", "FRET change, negative = inhibition": "58.8%"},
      {"compound": "Cc1cccn2c(=O)c3cc(C(=O)NC(C)c4ccccc4)c(=N)n(CCCn4ccnc4)c3nc12", "note": "(stereo unspecified)", "FRET change, negative = inhibition": "201% [at 16 µM]"},
      {"compound": "O=C(Nc1ccc(-c2ccco2)cc1)C1CCCN(Cc2ccco2)C1", "note": "(stereo unspecified)", "FRET change, negative = inhibition": "77%"},
      {"compound": "N#Cc1c2ccc(O)cc2n2ccccc12", "FRET change, negative = inhibition": "435%"},
      {"compound": "O=C(CCc1c[nH]c2ccccc12)OCC(=O)c1ccccc1", "FRET change, negative = inhibition": "-6.7%"},
      {"compound": "Cc1cc(-c2ccccc2)c2ccc(NC(=O)C(C)(C)C)nc2n1", "FRET change, negative = inhibition": "18.8%"},
      {"compound": "COc1ccc(NC(=O)C2CCC(CNS(=O)(=O)c3cccs3)CC2)cc1", "note": "(stereo unspecified)", "FRET change, negative = inhibition": "21.3%"}
    ]}
  ]
}
